Data from PubChem BioAssay AID1159580 (chemical genetic matrix, 2015).
Among all 5,500 compounds or so, about 2,000 (36%) were called active. Roughly 18% stayed inconclusive and do not appear here. Cut-off read from the data, not from the text of the source: active = normalized growth mostly below about 0.91 (no sharp cut-off); inconclusive = no clear call, values can overlap the other calls; inactive = mostly above about 0.92. This is one part of the list.

Assay: chemical genetic growth profiling, strain panel (AID 1159580);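 note: tested at 20 µM; growth read once vehicle control cultures reached saturation at 30 °C; 1 = growth at the plate median or of vehicle wells; lower values mean less growth of the strain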
Conditions: S. cerevisiae deletion strains, growth OD

Measured: normalized growth

CCOC(=O)C1=C(N)Oc2ccc(Br)cc2C1C(C#N)C(=O)OCC (stereo not drawn)
active: locus YDL101C, strain DUN1, stronger effect = lower value 0.884 | locus YEL061C, strain CIN8, stronger effect = lower value 0.648 | locus YHR030C, strain SLT2, stronger effect = lower value 0.293 | locus YJR075W, strain HOC1, stronger effect = lower value 0.88 | locus YLR039C, strain RIC1, stronger effect = lower value 0.386 | locus YLR085C, strain ARP6, stronger effect = lower value 0.379 | locus YLR262C, strain YPT6, stronger effect = lower value 0.46 | locus YML094W, strain GIM5, stronger effect = lower value 0.669 | locus YMR307W, strain GAS1, stronger effect = lower value 0.667 | locus YNL298W, strain CLA4 (second series), stronger effect = lower value 0.61 | locus YNR030W, strain Alg12, stronger effect = lower value 0.528 | locus YPL241C, strain CIN2, stronger effect = lower value 0.472 | locus YPR135W, strain CTF4, stronger effect = lower value 0.424
inactive: locus YAL013W, strain DEP1, stronger effect = lower value 0.934 | locus YBR229C, strain ROT2, stronger effect = lower value 0.938 | locus YCL061C, strain MRC1, stronger effect = lower value 0.916 | locus YDR150W, strain NUM1, stronger effect = lower value 0.957 | locus YGR078C, strain PAC10, stronger effect = lower value 0.938 | locus YGR229C, strain SMI1, stronger effect = lower value 0.963 | locus YHR087W, strain rtc3, stronger effect = lower value 0.979 | locus YJL187C, strain SWE1, stronger effect = lower value 0.959 | locus YJR043C, strain POL32, stronger effect = lower value 0.983 | locus YLR058C, strain SHM2 (second series), stronger effect = lower value 0.986 | locus YMR219W, strain ESC1, stronger effect = lower value 0.979 | locus YMR263W, strain SAP30, stronger effect = lower value 0.964 | locus YNL153C, strain GIM3, stronger effect = lower value 0.982 | locus YNL322C, strain KRE1, stronger effect = lower value 0.992 | locus YPL055C, strain LGE1, stronger effect = lower value 0.98
